# Assays:
# Test in all cases: DAPPL (digital affinity profiling via proximity ligation, sequencing); 10 mM Tris-HCl pH 7.5, 50 mM NaCl, 1 mM DTT, 4% glycerol, room temperature, 30 min; GST-TFs on glutathione beads, 16-mer random dsDNA library, 0.1% formaldehyde crosslink after washing; high values mean tight binding
# FLI1 = target: T1, FLI1 (Homo sapiens, UniProt Q01543 1-452); details: protein: recombinant; tags: N-terminal GST; dsDNA, one strand shown
# T1 sequence: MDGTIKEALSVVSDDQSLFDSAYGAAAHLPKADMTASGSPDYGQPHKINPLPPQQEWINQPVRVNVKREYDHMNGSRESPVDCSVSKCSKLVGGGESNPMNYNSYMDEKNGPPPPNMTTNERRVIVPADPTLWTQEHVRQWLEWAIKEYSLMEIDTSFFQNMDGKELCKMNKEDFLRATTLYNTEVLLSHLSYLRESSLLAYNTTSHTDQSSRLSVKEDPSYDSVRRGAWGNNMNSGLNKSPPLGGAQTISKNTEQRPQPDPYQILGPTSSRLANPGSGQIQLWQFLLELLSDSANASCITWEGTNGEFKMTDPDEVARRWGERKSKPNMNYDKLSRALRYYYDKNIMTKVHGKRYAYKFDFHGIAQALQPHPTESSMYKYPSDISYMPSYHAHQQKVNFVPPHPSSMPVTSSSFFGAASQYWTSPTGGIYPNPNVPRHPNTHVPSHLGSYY
# Procedure, shortened: (§1)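 Yeast served to express human transcription factors as GST fusions, which were then captured on glutathione beads and labelled with DNA barcodes. Pooled with a tag-only sample, they were incubated with 200 nmole of a 16-mer random double-stranded DNA library for 30 min at room temperature in Tris/NaCl/DTT/glycerol buffer, washed, crosslinked with 0.1% formaldehyde, ligated by proximity, amplified by PCR and sequenced. Dividing each hexamer's read frequency for a factor by its frequency for the tag-only sample gives the binding signal.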
# ELK1 = target: T2, ELK1 (Homo sapiens, UniProt P19419 1-428); details: protein: recombinant; tags: N-terminal GST; dsDNA, one strand shown
# T2 sequence: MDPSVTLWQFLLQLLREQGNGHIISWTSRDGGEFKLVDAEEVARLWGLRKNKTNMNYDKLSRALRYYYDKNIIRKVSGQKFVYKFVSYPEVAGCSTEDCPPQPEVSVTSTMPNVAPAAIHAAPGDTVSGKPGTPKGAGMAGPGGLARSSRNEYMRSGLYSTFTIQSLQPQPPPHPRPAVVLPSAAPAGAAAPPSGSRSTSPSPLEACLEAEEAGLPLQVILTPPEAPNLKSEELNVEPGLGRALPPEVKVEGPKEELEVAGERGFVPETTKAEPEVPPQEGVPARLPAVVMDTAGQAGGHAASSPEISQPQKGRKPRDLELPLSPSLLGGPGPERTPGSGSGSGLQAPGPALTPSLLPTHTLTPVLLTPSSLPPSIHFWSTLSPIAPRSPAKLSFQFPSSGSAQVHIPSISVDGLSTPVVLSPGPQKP
# Procedure, shortened: as §1
# GABPA = target: T3, GABPA (Homo sapiens, UniProt Q06546 1-454); details: protein: recombinant; tags: N-terminal GST; dsDNA, one strand shown
# T3 sequence: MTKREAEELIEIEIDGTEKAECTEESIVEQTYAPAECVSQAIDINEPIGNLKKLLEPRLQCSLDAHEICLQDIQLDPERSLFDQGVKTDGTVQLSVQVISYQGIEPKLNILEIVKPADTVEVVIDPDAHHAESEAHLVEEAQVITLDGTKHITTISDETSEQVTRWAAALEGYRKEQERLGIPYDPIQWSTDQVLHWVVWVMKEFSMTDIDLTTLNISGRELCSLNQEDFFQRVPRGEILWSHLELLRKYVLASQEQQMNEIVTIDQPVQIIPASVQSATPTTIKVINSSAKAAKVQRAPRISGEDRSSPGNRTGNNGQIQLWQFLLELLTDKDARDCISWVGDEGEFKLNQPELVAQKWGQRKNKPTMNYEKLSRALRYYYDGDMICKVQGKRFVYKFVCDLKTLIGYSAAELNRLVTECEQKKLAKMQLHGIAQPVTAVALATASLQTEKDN
# Procedure, shortened: as §1
# ERG = target: T4, ERG (Homo sapiens, UniProt P11308 1-479); details: protein: recombinant; tags: N-terminal GST; dsDNA, one strand shown
# T4 sequence: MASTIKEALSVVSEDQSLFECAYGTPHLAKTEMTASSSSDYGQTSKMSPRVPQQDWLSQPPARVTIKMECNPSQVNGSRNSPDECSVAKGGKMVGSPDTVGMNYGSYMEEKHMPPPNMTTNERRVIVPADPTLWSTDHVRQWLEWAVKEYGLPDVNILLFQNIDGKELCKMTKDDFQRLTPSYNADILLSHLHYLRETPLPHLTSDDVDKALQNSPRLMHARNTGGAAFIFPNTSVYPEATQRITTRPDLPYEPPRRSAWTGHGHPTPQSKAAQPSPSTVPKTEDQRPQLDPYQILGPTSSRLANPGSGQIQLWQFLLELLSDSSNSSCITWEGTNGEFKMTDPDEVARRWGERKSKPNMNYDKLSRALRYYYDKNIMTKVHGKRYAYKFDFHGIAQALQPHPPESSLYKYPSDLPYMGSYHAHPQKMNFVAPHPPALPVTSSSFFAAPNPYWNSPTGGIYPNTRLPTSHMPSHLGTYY
# Procedure, shortened: as §1
# ELF1 = ELF1 (Homo sapiens, UniProt P32519 1-619); details: protein: recombinant; tags: N-terminal GST; dsDNA, one strand shown
# Chain of ELF1 (P32519 whole entry): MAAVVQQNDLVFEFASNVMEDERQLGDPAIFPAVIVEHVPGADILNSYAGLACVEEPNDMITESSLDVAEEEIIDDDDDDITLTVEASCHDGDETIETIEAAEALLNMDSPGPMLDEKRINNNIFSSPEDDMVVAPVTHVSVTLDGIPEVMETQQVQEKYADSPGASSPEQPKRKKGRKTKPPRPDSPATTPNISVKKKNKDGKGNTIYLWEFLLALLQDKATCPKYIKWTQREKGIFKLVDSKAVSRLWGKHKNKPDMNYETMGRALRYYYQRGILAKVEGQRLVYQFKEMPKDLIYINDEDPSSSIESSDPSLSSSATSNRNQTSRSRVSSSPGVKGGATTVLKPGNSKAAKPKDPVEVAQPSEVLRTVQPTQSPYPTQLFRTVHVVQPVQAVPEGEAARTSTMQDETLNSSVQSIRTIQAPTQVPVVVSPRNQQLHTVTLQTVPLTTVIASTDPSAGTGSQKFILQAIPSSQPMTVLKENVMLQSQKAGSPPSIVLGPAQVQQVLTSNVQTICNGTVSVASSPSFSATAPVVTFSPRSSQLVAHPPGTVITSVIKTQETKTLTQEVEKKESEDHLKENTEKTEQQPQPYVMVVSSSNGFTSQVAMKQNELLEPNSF
# Procedure, shortened: as §1
# EHF = target: T5, EHF (Homo sapiens, UniProt Q9NZC4 1-300); details: protein: recombinant; tags: N-terminal GST; dsDNA, one strand shown
# T5 sequence: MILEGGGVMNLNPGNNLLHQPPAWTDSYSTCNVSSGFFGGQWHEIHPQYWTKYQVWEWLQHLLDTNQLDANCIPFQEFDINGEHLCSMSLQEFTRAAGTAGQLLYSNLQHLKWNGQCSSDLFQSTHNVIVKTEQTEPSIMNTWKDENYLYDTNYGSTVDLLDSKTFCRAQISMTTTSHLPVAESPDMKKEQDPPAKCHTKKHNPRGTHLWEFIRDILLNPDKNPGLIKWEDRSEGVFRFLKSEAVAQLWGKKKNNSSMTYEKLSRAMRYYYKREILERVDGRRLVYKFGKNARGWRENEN
# Procedure, shortened: as §1
# SPI1 = SPI1 (Homo sapiens, UniProt P17947 1-270); details: protein: recombinant; tags: N-terminal GST; dsDNA, one strand shown
# Procedure, shortened: as §1
# SPIB = SPIB (Homo sapiens, UniProt Q01892 1-262); details: protein: recombinant; tags: N-terminal GST; dsDNA, one strand shown
# Chain of SPIB (Q01892 whole entry): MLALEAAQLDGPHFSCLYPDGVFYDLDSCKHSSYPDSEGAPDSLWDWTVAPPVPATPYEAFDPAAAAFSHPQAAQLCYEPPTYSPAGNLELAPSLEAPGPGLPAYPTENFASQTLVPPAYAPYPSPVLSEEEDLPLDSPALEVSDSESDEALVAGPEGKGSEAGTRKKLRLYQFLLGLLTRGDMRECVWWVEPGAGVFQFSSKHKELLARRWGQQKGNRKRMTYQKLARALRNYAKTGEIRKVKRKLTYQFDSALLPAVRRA
# Procedure, shortened: as §1
# ELK3 = target: T6, ELK3 (Homo sapiens, UniProt P41970 1-407); details: protein: recombinant; tags: N-terminal GST; dsDNA, one strand shown
# T6 sequence: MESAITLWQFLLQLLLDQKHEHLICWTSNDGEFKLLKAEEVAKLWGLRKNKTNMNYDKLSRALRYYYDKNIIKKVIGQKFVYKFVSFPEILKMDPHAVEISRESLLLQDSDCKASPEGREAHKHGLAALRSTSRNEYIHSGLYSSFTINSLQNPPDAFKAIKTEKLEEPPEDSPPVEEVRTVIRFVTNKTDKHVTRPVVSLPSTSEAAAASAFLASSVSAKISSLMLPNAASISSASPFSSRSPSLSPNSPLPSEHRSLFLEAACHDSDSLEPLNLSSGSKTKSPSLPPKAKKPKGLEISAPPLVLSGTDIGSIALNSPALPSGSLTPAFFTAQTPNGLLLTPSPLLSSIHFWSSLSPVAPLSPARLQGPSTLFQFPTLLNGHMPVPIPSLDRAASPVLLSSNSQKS
# Procedure, shortened: as §1
# FEV = target: T7, FEV (Homo sapiens, UniProt Q99581 1-238); details: protein: recombinant; tags: N-terminal GST; dsDNA, one strand shown
# T7 sequence: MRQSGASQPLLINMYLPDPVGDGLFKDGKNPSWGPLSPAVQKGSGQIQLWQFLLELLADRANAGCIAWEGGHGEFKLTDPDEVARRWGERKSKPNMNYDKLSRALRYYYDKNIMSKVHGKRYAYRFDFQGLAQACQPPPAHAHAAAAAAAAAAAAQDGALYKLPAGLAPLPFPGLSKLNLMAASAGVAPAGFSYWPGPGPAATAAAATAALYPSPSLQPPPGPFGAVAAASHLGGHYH
# Procedure, shortened: as §1
# ETV5 = ETV5 (Homo sapiens, UniProt P41161 1-510); details: protein: recombinant; tags: N-terminal GST; dsDNA, one strand shown
# Chain of ETV5 (P41161 whole entry): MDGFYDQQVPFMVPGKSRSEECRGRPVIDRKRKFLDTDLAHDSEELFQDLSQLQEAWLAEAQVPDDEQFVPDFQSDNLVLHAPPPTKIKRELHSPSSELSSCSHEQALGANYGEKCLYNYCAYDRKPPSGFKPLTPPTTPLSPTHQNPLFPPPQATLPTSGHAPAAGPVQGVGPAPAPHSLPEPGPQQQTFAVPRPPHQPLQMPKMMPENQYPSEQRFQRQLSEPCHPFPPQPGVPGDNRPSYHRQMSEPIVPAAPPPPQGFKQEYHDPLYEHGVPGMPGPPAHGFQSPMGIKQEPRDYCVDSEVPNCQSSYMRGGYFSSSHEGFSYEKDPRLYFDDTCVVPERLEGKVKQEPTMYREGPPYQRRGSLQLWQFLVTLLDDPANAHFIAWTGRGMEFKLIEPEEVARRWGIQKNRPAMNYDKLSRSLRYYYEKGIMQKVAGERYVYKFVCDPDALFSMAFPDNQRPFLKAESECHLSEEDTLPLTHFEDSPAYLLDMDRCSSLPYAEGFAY
# Procedure, shortened: as §1
# HSF1 = HSF1 (Homo sapiens, UniProt Q00613 1-529); details: protein: recombinant; tags: N-terminal GST; chain copies: 3; dsDNA, one strand shown
# Chain of HSF1 (Q00613 whole entry): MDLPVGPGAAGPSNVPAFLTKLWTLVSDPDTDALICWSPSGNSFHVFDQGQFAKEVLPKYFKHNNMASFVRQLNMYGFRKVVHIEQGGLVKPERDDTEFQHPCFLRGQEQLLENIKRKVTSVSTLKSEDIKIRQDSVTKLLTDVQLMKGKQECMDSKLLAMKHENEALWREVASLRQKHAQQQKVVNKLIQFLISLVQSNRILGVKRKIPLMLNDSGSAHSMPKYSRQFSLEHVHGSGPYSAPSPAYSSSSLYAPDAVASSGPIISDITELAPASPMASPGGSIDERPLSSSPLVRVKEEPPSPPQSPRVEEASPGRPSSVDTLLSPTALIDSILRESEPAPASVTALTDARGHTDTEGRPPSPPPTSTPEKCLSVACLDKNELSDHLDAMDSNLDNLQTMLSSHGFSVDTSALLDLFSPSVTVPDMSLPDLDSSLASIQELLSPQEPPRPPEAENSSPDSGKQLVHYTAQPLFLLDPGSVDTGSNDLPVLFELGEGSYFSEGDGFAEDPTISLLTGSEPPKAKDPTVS
# Procedure, shortened: as §1
# SPIC = target: T8, SPIC (Homo sapiens, UniProt Q8N5J4 1-248); details: protein: recombinant; tags: N-terminal GST; dsDNA, one strand shown
# T8 sequence: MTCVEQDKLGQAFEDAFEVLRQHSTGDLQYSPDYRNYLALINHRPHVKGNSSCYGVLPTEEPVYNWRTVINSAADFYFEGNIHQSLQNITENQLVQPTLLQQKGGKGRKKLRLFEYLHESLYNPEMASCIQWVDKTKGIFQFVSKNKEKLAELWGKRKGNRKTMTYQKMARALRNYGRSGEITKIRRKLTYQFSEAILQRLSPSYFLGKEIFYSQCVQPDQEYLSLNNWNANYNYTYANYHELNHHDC
# Procedure, shortened: as §1
# ELF4 = ELF4 (Homo sapiens, UniProt Q99607 1-663); details: protein: recombinant; tags: N-terminal GST; dsDNA, one strand shown
# Chain of ELF4 (Q99607 whole entry): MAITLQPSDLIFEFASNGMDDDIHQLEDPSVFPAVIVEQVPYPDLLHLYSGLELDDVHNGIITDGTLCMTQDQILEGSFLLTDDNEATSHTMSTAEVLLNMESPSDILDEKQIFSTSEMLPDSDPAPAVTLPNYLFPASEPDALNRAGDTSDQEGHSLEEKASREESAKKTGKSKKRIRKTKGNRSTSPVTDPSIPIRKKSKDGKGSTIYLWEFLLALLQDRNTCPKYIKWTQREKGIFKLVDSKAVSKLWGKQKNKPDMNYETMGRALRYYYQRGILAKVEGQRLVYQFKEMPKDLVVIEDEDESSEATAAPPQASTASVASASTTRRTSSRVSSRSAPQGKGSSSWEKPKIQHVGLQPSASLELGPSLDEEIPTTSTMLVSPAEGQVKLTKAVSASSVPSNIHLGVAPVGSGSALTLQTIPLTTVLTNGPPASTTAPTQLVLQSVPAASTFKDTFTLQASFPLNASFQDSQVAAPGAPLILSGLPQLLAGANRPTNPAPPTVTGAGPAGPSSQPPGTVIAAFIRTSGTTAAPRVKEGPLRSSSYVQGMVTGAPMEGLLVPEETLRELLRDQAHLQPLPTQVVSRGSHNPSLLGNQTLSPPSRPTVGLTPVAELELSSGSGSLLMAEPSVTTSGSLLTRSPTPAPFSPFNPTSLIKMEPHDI
# Procedure, shortened: as §1
# ELK4 = target: T9, ELK4 (Homo sapiens, UniProt P28324-2 1-405); details: protein: recombinant; tags: N-terminal GST; dsDNA, one strand shown
# T9 sequence: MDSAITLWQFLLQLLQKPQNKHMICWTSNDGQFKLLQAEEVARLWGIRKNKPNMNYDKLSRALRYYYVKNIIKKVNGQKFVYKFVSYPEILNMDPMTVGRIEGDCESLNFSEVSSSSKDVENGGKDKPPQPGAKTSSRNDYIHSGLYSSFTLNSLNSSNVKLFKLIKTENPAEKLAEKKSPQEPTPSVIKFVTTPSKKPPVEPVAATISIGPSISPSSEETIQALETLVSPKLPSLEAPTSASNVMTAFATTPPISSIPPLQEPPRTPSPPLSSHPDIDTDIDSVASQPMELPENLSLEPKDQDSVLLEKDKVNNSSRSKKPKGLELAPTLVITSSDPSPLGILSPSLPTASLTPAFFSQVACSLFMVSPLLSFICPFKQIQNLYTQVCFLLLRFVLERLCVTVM
# Procedure, shortened: as §1
# ETV2 = target: T10, ETV2 (Homo sapiens, UniProt O00321 1-342); details: protein: recombinant; tags: N-terminal GST; dsDNA, one strand shown
# T10 sequence: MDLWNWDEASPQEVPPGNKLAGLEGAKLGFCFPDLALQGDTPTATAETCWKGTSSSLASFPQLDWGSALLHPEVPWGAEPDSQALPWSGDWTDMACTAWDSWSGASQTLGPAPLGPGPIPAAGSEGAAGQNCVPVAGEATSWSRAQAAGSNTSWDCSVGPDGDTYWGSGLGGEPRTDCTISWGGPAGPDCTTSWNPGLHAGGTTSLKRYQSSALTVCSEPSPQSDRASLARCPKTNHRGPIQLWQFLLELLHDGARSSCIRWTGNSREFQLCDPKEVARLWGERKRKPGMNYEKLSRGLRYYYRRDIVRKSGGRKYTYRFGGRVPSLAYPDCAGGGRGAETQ
# Procedure, shortened: as §1
# ELF3 = target: T11, ELF3 (Homo sapiens, UniProt P78545 1-371); details: protein: recombinant; tags: N-terminal GST; dsDNA, one strand shown
# T11 sequence: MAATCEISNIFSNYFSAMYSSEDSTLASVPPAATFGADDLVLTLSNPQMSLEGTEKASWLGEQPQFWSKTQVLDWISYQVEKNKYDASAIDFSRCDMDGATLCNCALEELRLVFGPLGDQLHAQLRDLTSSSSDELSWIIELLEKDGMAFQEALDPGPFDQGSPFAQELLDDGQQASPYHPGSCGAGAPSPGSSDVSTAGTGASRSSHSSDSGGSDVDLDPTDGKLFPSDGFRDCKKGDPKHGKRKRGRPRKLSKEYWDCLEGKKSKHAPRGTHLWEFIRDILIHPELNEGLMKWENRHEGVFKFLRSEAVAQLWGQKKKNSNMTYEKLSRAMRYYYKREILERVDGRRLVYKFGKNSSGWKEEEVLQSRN
# Procedure, shortened: as §1
# CRX = CRX (Homo sapiens, UniProt O43186 1-299); details: protein: recombinant; tags: N-terminal GST; dsDNA, one strand shown
# Chain of CRX (O43186 whole entry): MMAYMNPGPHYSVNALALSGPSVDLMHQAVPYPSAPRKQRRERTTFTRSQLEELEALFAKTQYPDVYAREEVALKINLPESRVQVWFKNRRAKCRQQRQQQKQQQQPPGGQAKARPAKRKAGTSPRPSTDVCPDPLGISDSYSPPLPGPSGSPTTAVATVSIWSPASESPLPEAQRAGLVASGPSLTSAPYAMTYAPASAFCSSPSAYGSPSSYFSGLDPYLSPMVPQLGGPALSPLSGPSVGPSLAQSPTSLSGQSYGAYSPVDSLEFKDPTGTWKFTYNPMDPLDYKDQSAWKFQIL
# Procedure, shortened: as §1
# ETV1 = ETV1 (Homo sapiens, UniProt P50549 1-477); details: protein: recombinant; tags: N-terminal GST; dsDNA, one strand shown
# Chain of ETV1 (P50549 whole entry): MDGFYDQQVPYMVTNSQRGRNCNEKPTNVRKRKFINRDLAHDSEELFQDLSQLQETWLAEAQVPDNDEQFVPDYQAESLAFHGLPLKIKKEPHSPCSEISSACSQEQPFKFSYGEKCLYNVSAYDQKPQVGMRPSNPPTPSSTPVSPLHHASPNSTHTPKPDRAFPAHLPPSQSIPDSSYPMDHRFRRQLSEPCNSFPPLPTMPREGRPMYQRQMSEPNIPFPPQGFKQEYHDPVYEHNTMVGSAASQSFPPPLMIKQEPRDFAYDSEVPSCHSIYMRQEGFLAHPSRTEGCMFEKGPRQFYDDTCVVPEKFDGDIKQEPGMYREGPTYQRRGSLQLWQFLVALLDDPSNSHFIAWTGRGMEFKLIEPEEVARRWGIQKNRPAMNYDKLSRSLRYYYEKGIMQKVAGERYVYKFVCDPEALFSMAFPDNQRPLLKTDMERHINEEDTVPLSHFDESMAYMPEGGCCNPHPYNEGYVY
# Procedure, shortened: as §1
sequence,measurement,setting,value
CTAAGT,binding signal,FLI1,"1.21 fold enrichment (6-mer frequency, TF over GST control)"
same,binding signal,ELK1,"1.17 fold enrichment (6-mer frequency, TF over GST control)"
same,binding signal,GABPA,"1.26 fold enrichment (6-mer frequency, TF over GST control)"
same,binding signal,ERG,"1.18 fold enrichment (6-mer frequency, TF over GST control)"
same,binding signal,ELF1,"1.2 fold enrichment (6-mer frequency, TF over GST control)"
same,binding signal,EHF,"1.26 fold enrichment (6-mer frequency, TF over GST control)"
same,binding signal,SPI1,"1.19 fold enrichment (6-mer frequency, TF over GST control)"
same,binding signal,SPIB,"1.24 fold enrichment (6-mer frequency, TF over GST control)"
same,binding signal,ELK3,"1.16 fold enrichment (6-mer frequency, TF over GST control)"
same,binding signal,FEV,"1.13 fold enrichment (6-mer frequency, TF over GST control)"
same,binding signal,ETV5,"1.18 fold enrichment (6-mer frequency, TF over GST control)"
same,binding signal,HSF1,"1.3 fold enrichment (6-mer frequency, TF over GST control)"
same,binding signal,SPIC,"1.24 fold enrichment (6-mer frequency, TF over GST control)"
same,binding signal,ELF4,"1.24 fold enrichment (6-mer frequency, TF over GST control)"
same,binding signal,ELK4,"1.13 fold enrichment (6-mer frequency, TF over GST control)"
same,binding signal,ETV2,"1.24 fold enrichment (6-mer frequency, TF over GST control)"
same,binding signal,ELF3,"1.02 fold enrichment (6-mer frequency, TF over GST control)"
same,binding signal,CRX,"1.8 fold enrichment (6-mer frequency, TF over GST control)"
same,binding signal,ETV1,"1.18 fold enrichment (6-mer frequency, TF over GST control)"

# From article PMC7862700, “An all-to-all approach to the identification of sequence-specific readers for epigenetic DNA modifications on cytosine”
